Read-out in assay [1]: Human Leukocyte Antigen - DR isotype (HLADR), HLA-DRA (gene 3122)
The assay can be described thus: BSK_BE3C_HLADR: BioMAP Diversity Plus: BE3C Assay for Human Leukocyte Antigen - DR isotype (HLADR) Biomarker Activity (AID 2283032). The following applies: primary human bronchial epithelial cells; actives raise or lower the signal. The method in brief: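 Chemicals are dosed onto BE3C bronchial epithelial cultures of human origin and left 24 h. HLA-DR is then measured by ELISA, and the endpoint is fitted in both directions using DMSO as the activity baseline.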

Read-out in assay [2]: Vascular cell adhesion molecule 1 (VCAM1), VCAM1 (gene 7412)
The assay can be described thus: BSK_4H_VCAM1: BioMAP Diversity Plus: 4H Assay for Vascular cell adhesion molecule 1 (VCAM1) Biomarker Activity (AID 2283033).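 For outcome: cell-surface VCAM-1 protein measured by ELISA.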 The settings on record: primary human endothelial cells (HUVEC); actives raise or lower the signal. The method in brief:
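Chemicals are added to primary human umbilical vein endothelial cells. After 24 h, VCAM-1 levels are measured by ELISA. Values come from bidirectional fitting referenced to DMSO.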

Read-out in assay [3]: Interferon-gamma inducible Protein 10 (IP10), CXCL10 (gene 3627)
The assay can be described thus: BSK_BE3C_IP10: BioMAP Diversity Plus: BE3C Assay for Interferon-gamma inducible Protein 10 (IP10) Biomarker Activity (AID 2283034). The following applies: primary human bronchial epithelial cells; actives raise or lower the signal. The gist of the method:
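IP-10 quantified by ELISA serves as the endpoint. Cells: primary human bronchial epithelium, read 24 h after compound addition. Activity is derived by bidirectional fitting with DMSO as negative control.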

Read-out in assay [4]: Monokine induced gamma interferon (MIG), CXCL9 (gene 4283)
The assay can be described thus: BSK_BE3C_MIG: BioMAP Diversity Plus: BE3C Assay for Monokine induced gamma interferon (MIG) Biomarker Activity (AID 2283035).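 For outcome: MIG protein measured by ELISA in BE3C cultures after 24 h of dosing.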 The settings on record: primary human bronchial epithelial cells; actives raise or lower the signal. The method in brief: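 Dose cells (human primary bronchial epithelial), incubate 24 h, quantify MIG by ELISA, then fit concentration–response in both directions relative to DMSO control.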

Read-out in assay [5]: Plasminogen activator inhibitor-1 (PAI1), SERPINE1 (gene 5054)
The assay can be described thus: BSK_BE3C_PAI1: BioMAP Diversity Plus: BE3C Assay for Plasminogen activator inhibitor-1 (PAI1) Biomarker Activity (AID 2283037). The following applies: primary human bronchial epithelial cells; actives raise or lower the signal. The method in brief: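 Values derive from bidirectional fitting against DMSO baseline of PAI-1 levels, measured by ELISA in human bronchial epithelial cells 24 h after compound addition.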

Read-out in assay [6]: urokinase plasminogen activator (uPA), PLAU (gene 5328)
Kind of assay: BSK_BE3C_uPA: BioMAP Diversity Plus: BE3C Assay for urokinase plasminogen activator (uPA) Biomarker Activity (AID 2283038).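 For outcome: uPA protein level quantified by ELISA in cell cultures; uPA read one day after compound addition.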 The following applies: primary human bronchial epithelial cells; actives raise or lower the signal. The method in brief: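 Using confluent primary human lung bronchial epithelial cultures, we dosed chemicals, waited 24 h, then ran a uPA ELISA, fitting bidirectionally against DMSO.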

Read-out in assay [7]: Urokinase-type plasminogen activator receptor (uPAR), PLAUR (gene 5329)
Kind of assay: BSK_BE3C_uPAR: BioMAP Diversity Plus: BE3C Assay for Urokinase-type plasminogen activator receptor (uPAR) Biomarker Activity (AID 2283039).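 For outcome: uPAR protein level measured by ELISA on the cells; cells exposed to compound for one day before measurement.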 The settings on record: primary human bronchial epithelial cells; actives raise or lower the signal. The gist of the method: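 Steps: dose human primary bronchial epithelial cells, incubate 24 h, measure uPAR by ELISA, then fit gain- or loss-of-signal response bidirectionally relative to DMSO.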

Read-out in assay [8]: Interleukin-6 (IL6), IL6 (gene 3569)
The assay can be described thus: BSK_CASM3C_IL6: BioMAP Diversity Plus: CASM3C Assay for Interleukin-6 (IL6) Biomarker Activity for (AID 2283040). The settings on record: primary human coronary artery smooth muscle cells; actives raise or lower the signal.

Read-out in assay [9]: Vascular endothelial growth factor receptor 2 (Homo sapiens) (UniProt P35968)
Kind of assay: BSK_4H_VEGFRII: BioMAP Diversity Plus: 4H Assay for Vascular endothelial growth factor receptor 2 (VEGFR2) Biomarker Activity (AID 2283031).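 For AC50: cell-surface VEGFR2 protein level quantified by ELISA.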 The following applies: primary human endothelial cells (HUVEC); actives raise or lower the signal. The method in brief: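 In this multiplexed HUVEC system, biomarker ELISA was performed after 24 h chemical exposure. Parallel SRB staining (TCA fixation, 560 nm) tracked cytotoxicity; DMSO served as baseline.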

Read-out in assay [10]: Transforming growth factor beta 1 (TGFb1), TGFB1 (gene 7040)
The assay can be described thus: BSK_BE3C_TGFb1: BioMAP Diversity Plus: BE3C Assay for Transforming growth factor beta 1 (TGFb1) Biomarker Activity (AID 2283036;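 for outcome: TGF-b1 protein level measured by ELISA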). The following applies: primary human bronchial epithelial cells; actives raise or lower the signal. The gist of the method: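 Bronchial epithelial primary cells are treated with test chemical, then TGF-b1 is quantified by ELISA after 24 hours. Values derive from bidirectional fitting against DMSO, with cytotoxicity checked by SRB staining in parallel cultures.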

Values joined by “and” are separate entries in the source; they are usually repeats but may differ in a detail not shown here. Equal entries are not always repeated. Where a structure was tested more than once in an assay, its records may differ in their call. Active and inactive are the calls of the source. Rule for the calls: active = hit-call score of the fitted dose curve at least 0.9, where 1 is the maximum; inactive = score below 0.9.

In general, AC50 refers to the concentration giving half of the maximal activity seen. As for `CNS(=O)(=O)C(F)(F)C(F)(F)C(F)(F)C(F)(F)C(F)(F)C(F)(F)C(F)(F)C(F)(F)F`, the outcome in [1], in assay [2], in [3], in assay [4], in assay [6] and in assay [7] was inactive. The outcome in assay [8] was inactive. The AC50 in assay [3] is 13.3 µM (active); in [5], 2.67 µM (active) and 1.97 µM (active).

As to `FC(F)(F)C(F)(F)C(F)(F)C(F)(F)C(F)(F)C(F)(F)C(F)(F)CCI`, the outcome in assay [9], in [1], in assay [2], in [3], in assay [4] and in assay [6] was inactive. Further, the outcome in [7] and in assay [8] was inactive.

Consider `O=C(O)C(F)(F)OC(F)(F)C(F)(F)OC(F)(F)C(F)(F)OC(F)(F)F`, for which the AC50 in assay [1] was 9.98 µM (active); in assay [3], 7.49 µM (active). For the same compound, the outcome in assay [1], in assay [2], in [3], in assay [4], in assay [6] and in assay [7] was inactive. The result in [8] was inactive.

As for `NS(=O)(=O)C(F)(F)C(F)(F)C(F)(F)C(F)(F)C(F)(F)C(F)(F)F`, the result in [1], in assay [2], in assay [4], in [6], in [7] and in [8] was inactive. In addition, the AC50 is 30 µM (active) in assay [2]; 30 µM (active) and 24.4 µM (active) in assay [3]; 41.8 µM (active) in [7].

In the case of `O=C(Cl)C(F)(F)C(F)(F)C(F)(F)C(F)(F)C(F)(F)C(F)(F)C(F)(F)F`, the outcome in assay [9], in [1], in [2], in assay [3], in assay [4] and in assay [6] was inactive. Moreover, the outcome in [7] and in [8] was inactive. Besides, the AC50 in assay [3] was 19.8 µM (active).

`OCC(F)(F)C(F)(F)C(F)(F)C(F)(F)C(F)(F)C(F)(F)C(F)(F)C(F)(F)CO`: the result in [9], in assay [6] and in [8] was inactive. Besides, the half-maximal activity concentration (AC50) is 30 µM (active) and 31.7 µM (active) in assay [1]; 30 µM (active) and 24.8 µM (active) in assay [2]; 38 µM (active) and 30.8 µM (active) in [3]; 43 µM (active) and 46.6 µM (active) in [4]; 43.7 µM (active) and 40.9 µM (active) in [7].

`OCCCCC(F)(F)C(F)(F)C(F)(F)C(F)(F)F`: the result in [9], in assay [1], in assay [2], in assay [3], in assay [4] and in [5] was inactive. In addition, the result in [6], in assay [7] and in assay [8] was inactive.

As to `CCN(CC)c1ccc(C=O)c(O)c1`, the result in assay [9], in [1], in assay [2], in assay [3], in [4] and in assay [10] was inactive. In addition, the outcome in [5], in assay [6], in assay [7] and in assay [8] was inactive.

As to `NCC(F)(F)C(F)(F)C(F)(F)C(F)(F)C(F)(F)C(F)(F)C(F)(F)C(F)(F)F`, the result in [9], in assay [1], in assay [2], in assay [3], in assay [4] and in [6] was inactive. The outcome in assay [7] and in assay [8] was inactive.

In the case of `O=C1c2c(O)ccc(Nc3ccc(CCO)cc3)c2C(=O)c2c([N+](=O)[O-])ccc(O)c21`, the AC50 is 34.8 µM (active) in assay [9]; 3.43 µM (active) in assay [1]; 26.6 µM (active) in assay [2]; 20 µM (active) in [3]; 20 µM (active) in assay [4]. Moreover, the outcome in assay [10], in [5], in assay [6], in assay [7] and in assay [8] was inactive.

Regarding `CC(C)(C)c1cc(CCC(=O)NCCCCCCNC(=O)CCc2cc(C(C)(C)C)c(O)c(C(C)(C)C)c2)cc(C(C)(C)C)c1O`, the result in [9], in assay [1], in [2], in [4], in assay [10] and in [6] was inactive. Besides, the outcome in assay [7] and in [8] was inactive. Besides, in assay [3], the AC50 is 0.121 µM (active).

Turning to `O=C(O)CCC(F)(F)C(F)(F)C(F)(F)C(F)(F)C(F)(F)C(F)(F)C(F)(F)F`, the AC50 was 2.48 µM (active) and 3.33 µM (active) in assay [1]; 2.32 µM (active) in assay [3]. In addition, the outcome in assay [2], in [3], in [4], in [6], in assay [7] and in assay [8] was inactive.

As to `Cc1cc(C)c(O)c(C(C)(C)C)c1`, the result in assay [9] was inactive. The AC50 is 29.5 µM (active) in [1]; 30.4 µM (active) in assay [2]; 31 µM (active) in [3]; 36 µM (active) in [4]; 29.8 µM (active) in assay [10]; 28.7 µM (active) in assay [6]. Further, the AC50 is 28.2 µM (active) in assay [7] and 29.6 µM (active) in assay [8].

For `OCC(O)CC(F)(F)C(F)(F)C(F)(F)C(F)(F)F` (stereo unspecified), the result in assay [9], in assay [1], in [2], in assay [3], in [4] and in assay [6] was inactive. In addition, the outcome in [7] and in assay [8] was inactive.

Regarding `O=S(=O)(OCC(F)(F)F)C(F)(F)C(F)(F)C(F)(F)C(F)(F)F`, the outcome in assay [9], in assay [1], in assay [2], in assay [3], in [4] and in assay [6] was inactive. Also, the result in assay [7] and in assay [8] was inactive.

With `CCN(CC)c1ccc(C=O)cc1`, the result in [9], in assay [1], in [2], in assay [3], in [4] and in assay [10] was inactive. Also, the result in [5], in assay [6], in assay [7] and in assay [8] was inactive.

(Values after PubChem BioAssay (EPA / NIEHS).)
